Source: PubChem BioAssay AID540303 (National Center for Advancing Translational Sciences (NCATS), 2011)
The campaign covered roughly 330,000 compounds. About 1,000 (0.3%) were called active. About 3% were inconclusive and are not listed. The call rests on the fitted dose curve; in most records, active means well fitted inhibition curve with a large enough effect; inconclusive means small, poorly fitted or top-dose-only effect; inactive means no such curve, though single readings can be large or run the other way; tested in mouse RAW 264.7 cells. The sample as a whole holds a higher share of actives than the screen did.

experiment: qHTS for Inhibitors of Cell Surface uPA Generation; conditions: cell surface uPA generation assay; series mostly up to 38.3 µM; activity change, negative = inhibition: at the top concentration; further: nearly all actives have a fitted effect of over 55% in size
Description: The overall objective of this project is to perform a quantitative high throughput screen (qHTS) to identify novel compounds that inhibit the generation of cell surface urokinase activity. The urokinase plasminogen activator (uPA) is one of the two primary endogenous systems that mediate plasminogen activation into plasmin. Members of this system, including uPA and its receptor (uPAR), are overexpressed in several malignant tumors. This system plays a major role in adhesion, migration, invasion and metastasis of cancer cells. Small molecule inhibitors of the uPA system will serve as probes to understand the molecular mechanisms of the uPA cascade and better understanding the microenvironmental circumstances that facilitate the activation of plasminogen by uPA, and finally may provide novel candidate agents for anticancer drug therapy.
[…] […] Upon inhibition of the uPA activation cascade, the subsequent cell surface uPA activity-dependent translocation of LF into the cytoplasm is inhibited. ATP-Lite is used to measure intracellular ATP concentrations, which remain increased if LF entry into the cytoplasm is inhibited. This validation assay was performed using a small set of validation compounds.
NIH Chemical Genomics Center [NCGC]
NIH Molecular Libraries Probe Centers Network [MLPCN]
Assay Submitter (PI): Thomas Bugge, National Institute of Dental and Craniofacial Research, NIH
Cultured RAW 264.7 were dispensed into 1536-well clear bottom, white walled tissue culture plates at a density of 4000 cells/well and were incubated overnight (12-16 h) at 37 C in a 5% CO2 incubator. Serially diluted compounds in 23 nl DMSO were added to cells. […] Compound and reagent-treated plates were incubated for 24 h at 37 C in a 5% CO2 incubator. Perkin Elmer ATPlitetrade mark 1 step (3 ul) was then added to each well. Luminescence was detected using a Perkin Elmer ViewLuxtrade mark plate reader.
1.Dispensing RAW 264.7 cells into 1536-well, white walled tissue culture plates at a density of 4000 cells/well (4 uL).
2.Incubation at 37 C in a 5% CO2 incubator overnight.
3.Serially diluting compounds (1:5 serial dilution; 0.0024 uM to […] final concentration) in 23 nl DMSO.
5.Incubating the compound and reagent-treated plates for 24 hours at 37 C in a 5% CO2 incubator.
6.Adding ATP-Lite (3 ul).
7.Reading plates by ViewLux with an exposure length of 5 seconds.
On the % scale 0 is the no-effect control and ±100 the full control effect; potency means the concentration at half of the fitted maximal effect.

Activity change, negative = inhibition, inactive:
Nc1ccc2[nH]c(=S)sc2c1 0.0587%
CN(C(=O)CSc1nncc2ccccc12)C1CCCCC1 3.3%
COc1ccc(S(=O)(=O)N2C[C@H]3CON(C)[C@H]3C[C@H]2c2cccc(Br)c2)cc1 -0.931%
COc1ccc(OC)c(/C=C/C(=O)OCC(=O)Nc2ccc3c(c2)OCCO3)c1 -8.9%
CC1CCN(c2ccc(C(=O)NCc3ccc4c(c3)OCO4)cc2[N+](=O)[O-])CC1 1.21%
C=CCNc1cnn(-c2ccc(C)cc2)c(=O)c1Cl -4%
O=C(CNC(=O)[C@@H]1Cc2ccccc2CN1)NC1CCCCC1 -5.14%
c1ccc(CCc2ccccn2)cc1 3.66%
NNc1cccc(C=Cc2ccccc2)cc1=O -2.6%
CC(Nc1ccc([N+](=O)[O-])cc1[N+](=O)[O-])c1ccccc1 (stereo not given) 6.84%
COc1cccc2c1C(=O)c1c(O)c3c(c(O)c1C2=O)CC(O)(C(C)=NNC(=O)c1ccc(Cl)c(Cl)c1)CC3OC1CC(N)C(O)C(C)O1 (stereo not given) -16.6%
Cn1c(CCN2CCCCCC2)nc2cc(NC(=O)Nc3ccccc3)ccc21 -5.98%
CN(C)C(CNC(=O)c1cc2ccccc2o1)c1ccccc1 (stereo not given) 0.0215%
Cn1cc(C2OC(=O)c3ccccc32)c2ccccc21 (stereo not given) -8.76%
CC(C)(C)c1nnc2sc(SCC(O)=C(C#N)c3nc4ccccc4[nH]3)nn2c1=O -10.3%
C/C(=N\Nc1ccc(Cl)nn1)c1ccccc1O 0.477%
COC(=O)Cc1nc2c(N)nc(N)nc2[nH]c1=O 5.49%
NC(=O)c1ncn([C@@H]2O[C@H](CNCc3cnc(N4CCOCC4)s3)[C@@H](O)[C@H]2O)n1 3.82%
CN(C(=O)c1cc2c(=O)n3ccccc3nc2s1)C1CCCCC1 -10.8%
O=C(NCCCN1CCOCC1)c1ccc2c(c1)N(Cc1cccc(F)c1)C(=O)c1ccccc1S2 0.696%
Cc1c(/C=N/N2C(=O)C3C4C=CC(C4)C3C2=O)c2ccccc2n1C (stereo not given) 7.94%
O=C1/C(=C\c2ccc(O)cc2)CCC1CNc1ccc(Cl)cc1 (stereo not given) -11.8%
COC(=O)c1ccc(NCc2cc(O)ccc2O)cc1 0.208%
COc1ccc(Br)cc1/C=N/Nc1ccc(S(=O)(=O)Nc2ccccc2C(=O)O)cc1[N+](=O)[O-] 4.32%
O=C(Cc1ccc([N+](=O)[O-])cc1)NCCc1ccc2c(c1)OCO2 0.328%
COc1ccc(-c2ccc3c(c2)C2CC3CCN2CCC#N)cc1 (stereo not given) 11.7%
Cc1cccc(N2C(=O)c3cccnc3C2=O)c1 1.6%
CC(=NNC(=S)N1CCCCCC1)c1ccccn1 -9.94%
CNN/C(N=Cc1ccc([N+](=O)[O-])s1)=N\S(=O)(=O)c1cc(C)c(Cl)cc1SCc1ccccc1 -1.55%
O=C(NCC1(N2CCCCC2)CCCCC1)c1cccc(S(=O)(=O)Nc2ccccc2Cl)c1 0.0097%
C=CCN(C(=O)Nc1ccc2c(c1)nc(C)n2C)c1ccccc1 -18%
C[C@]12CCC(=O)C=C1C=CC1C2CC[C@@]2(C)C1CC[C@@]21CCC(=O)O1 (stereo not given in full) 2.58%
Cc1ccc2c(c1)C1CN(C)CCC1N2C(=S)Nc1ccc(OC(F)F)cc1 (stereo not given) -0.804%
O=C(Nc1ccn(CCCNCc2ccc3[nH]ccc3c2)c(=O)n1)OCc1ccccc1 13.4%
Cc1ccc(S(=O)(=O)N2CCC(C(=O)N3CCCCCCC3)CC2)cc1 2.24%
C[C@H](NC(=O)[C@@H]1Cc2ccccc2CN1C(=O)OC(C)(C)C)C(=O)NC1CCCC1 4.21%
N/C(=N\OC(=O)c1ccc([N+](=O)[O-])cc1)c1ccccn1 -27.5%
NC(CSC1(c2ccccc2)c2ccccc2-c2ccccc21)C(=O)O (stereo not given) 11.5%
C=CCCC(=O)N1C[C@H]2CON(C)[C@H]2C[C@H]1c1cccc(Nc2ccccc2)c1 15.4%
CCCOc1ccc(Cn2ccnc2)cc1[N+](=O)[O-] 11.6%
Cc1ccc2c(c1)C1CN(C)CCC1N2S(=O)(=O)c1cccc(F)c1 (stereo not given) -0.281%
COc1ccc(C(=O)O/N=C(\N)c2ccccn2)cc1[N+](=O)[O-] -7.26%
O=C(N/N=C/c1cccc(O)c1)c1cc2c(ccc3ccccc32)o1 -9.76%
C=CCOC(=O)N1CCC2CC1c1cc(-c3ccc(OC)cc3)ccc12 (stereo not given) 6.22%
CN1CCN(CCCNC(=O)c2ccc(/C=C3\Oc4ccccc4N(Cc4ccc(Cl)cc4)C3=O)cc2)CC1 -12.9%
Cc1ccc(OCCNC(=O)c2cccc(S(=O)(=O)N3CCN(Cc4ccccc4)CC3)c2)cc1 0.842%
O=C(/C=C\c1ccc2c(c1)OCO2)NC1(C(=O)Nc2ccc3c(c2)OCCO3)CCCCC1 11.7%
CCCCOc1ccc(CSC(=N)N)cc1[N+](=O)[O-] -16.7%
CC(C=Cc1ccccc1)=NNS(=O)(=O)c1ccc([N+](=O)[O-])cc1 -8.61%
COc1ccc(-c2ccc3c(c2)[C@@H]2C[C@H](N(C)S(=O)(=O)c4ccccc4)[C@H]([C@H](C)O)C(=O)N2CC3)cc1 -19.2%
O=C(CC(=O)c1cccnc1)c1ccccc1 -2.47%
Cc1cc(NC(=O)C(C)SCC(=O)Nc2cccc(S(=O)(=O)N3CCCCCC3)c2)no1 (stereo not given) -16.5%
Cc1c[n+]([O-])ccc1[N+](=O)[O-] -3.23%
CC(=O)c1cccc(-c2ccc(CN3C(CC(C)C)C(=O)N(Cc4cn(CC5CCCCC5)nn4)CCS3(=O)=O)cc2)c1 (stereo not given) -6.78%

Potency, active:
CN(c1ccc2nc3ccccc3c(=O)n2n1)C1CCCCC1 0.794 µM
Nc1c(C(=O)NCc2ccccc2)nnn1Cc1cccc(Cl)c1 11.2 µM
COc1ccc(C(=O)c2c3ccc([N+](=O)[O-])cc3[n+]([O-])n2CCCN)cc1 0.794 µM
CCN(CC)CCNC(=O)c1ccc(NC(=O)c2cc(-c3ccncc3)nc3ccccc23)cc1 10 µM
CCOC(=O)c1c(C)[nH]c2c1-c1ccccc1C(=O)C2=O 5.62 µM
CCN1/C(=C\c2ccc3ccccc3[n+]2CC)Sc2cc(C)ccc21 3.55 µM
O=C(Nc1ncccc1O)c1ccc(S(=O)(=O)N2CCCC2)cc1 7.94 µM
COc1ccc(C(=O)Nc2nncs2)c(OC)c1 11.2 µM
COc1ccc(-c2cn3ccc(C)cc3n2)cc1 1 µM
Cc1ccc(C(=O)O/N=C(\N)c2ccccn2)cc1Cl 8.91 µM
CCN1CCN(CCNC(=O)c2ccc(/C=C3/Sc4ccccc4N(Cc4cccc(C)c4)C3=O)cc2)CC1 6.31 µM
